Calls of active or inactive are those of the source.
Assays:
[1] = tested on: PRMT1 (protein arginine N-methyltransferase 1); assay: PRMT1 binders on small-molecule microarrays, primary screen, biochemical, small-molecule microarray, 635 nm fluorescence (AID 1088); settings: small-molecule microarray binding, higher = more signal;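 also: binding of Prmt1 protein to compounds spotted on small-molecule microarray slides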
[2] = yeast growth modulation, basal conditions, primary screen, YJM789 clinical isolate, OD600, 24 h (AID 1089);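 also: growth of clinical yeast isolate S. cerevisiae YJM 789 seeded 1000 cells per well; test concentration not given here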; settings: S. cerevisiae YJM789 growth, higher = more signal, called active from +8 up or from −8 down
[3] = fission yeast growth modulation, primary screen, strain 972, OD600, 24 h, no modulator (AID 1090);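 also: basal condition with compound alone and no growth modifier present; test concentration not given here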; settings: S. pombe 972 growth, higher = more signal, called active from +8 up or from −8 down
[4] = S. cerevisiae growth modulation with rapamycin, primary screen, strain BY4716, OD600, 96 h (AID 1091); settings: higher = more signal, called active from +8 up or from −8 down; also: test concentration not given here
[5] = biological target: Torsin-1A-interacting protein 2 (Homo sapiens) (UniProt Q8NFQ8); assay: LULL1 binders on small-molecule microarray, primary screen, cell lysate, human LULL1 lysate, 635/667 nm fluorescence (AID 1092); settings: hLULL1 lysate binding, 635 nm fluorescence, higher = more signal;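 also: probe is lysate of COS7 cells overexpressing human LULL1; score merges per-feature 667 nm fluorescence with signal-to-noise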
[6] = E. coli growth modulation, two-sided OD650, primary screen, E. coli filamentation project, strain DRC41, 24 h (AID 1093); settings: OD650, 24 h, higher = more signal, called active from +8 up or from −8 down;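 also: MC1000 strain lacking acrAB efflux and sulA so SOS filamentation is blocked; test concentration not given here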
[7] = small-molecule microarray binders of probe aLefty2, primary screen, biochemical, biotinylated probe, 635/667 nm fluorescence (AID 1094); settings: higher = more signal;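 also: score merges spot fluorescence near 667 nm with spot signal-to-noise ratio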
[8] = tested on: Noggin (protein binding on small-molecule microarray); assay: Noggin binders on small-molecule microarray, primary screen, biochemical, 635/667 nm fluorescence (AID 1095); settings: 635 nm fluorescence, higher = more signal;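 also: score merges 667 nm feature fluorescence with signal to noise over triplicate slides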
[9] = biological target: Neurogenic locus notch homolog protein 3 (Homo sapiens) (UniProt Q9UM47); assay: NOTCH3 binders on small-molecule microarray, primary screen, biochemical, 635/667 nm fluorescence (AID 1096); settings: NOTCH3 binding, 635 nm fluorescence, higher = more signal
[10] = small-molecule microarray binders of probe aEGFR, primary screen, biochemical, biotinylated probe, 635/667 nm fluorescence (AID 1097); settings: higher = more signal;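 also: probe is a biotinylated anti-EGFR antibody binding compounds printed on slides; score combines fluorescence near 667 nm and signal to noise of each spot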

Sequence of Torsin-1A-interacting protein 2 (Homo sapiens) (Q8NFQ8 whole entry, looked up): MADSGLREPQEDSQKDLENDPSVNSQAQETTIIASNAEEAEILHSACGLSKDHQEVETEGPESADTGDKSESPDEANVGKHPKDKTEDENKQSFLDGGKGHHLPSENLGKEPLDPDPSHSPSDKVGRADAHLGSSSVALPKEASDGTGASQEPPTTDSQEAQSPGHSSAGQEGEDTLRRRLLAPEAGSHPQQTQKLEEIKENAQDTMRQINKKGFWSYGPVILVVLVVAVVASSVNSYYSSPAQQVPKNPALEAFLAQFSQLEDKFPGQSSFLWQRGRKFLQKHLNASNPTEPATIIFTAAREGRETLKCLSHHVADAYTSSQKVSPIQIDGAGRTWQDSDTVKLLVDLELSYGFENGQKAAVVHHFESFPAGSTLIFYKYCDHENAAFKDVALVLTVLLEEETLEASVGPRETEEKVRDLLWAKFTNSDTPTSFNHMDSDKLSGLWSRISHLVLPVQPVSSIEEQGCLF
Sequence of Neurogenic locus notch homolog protein 3 (Homo sapiens) (Q9UM47 whole entry, looked up): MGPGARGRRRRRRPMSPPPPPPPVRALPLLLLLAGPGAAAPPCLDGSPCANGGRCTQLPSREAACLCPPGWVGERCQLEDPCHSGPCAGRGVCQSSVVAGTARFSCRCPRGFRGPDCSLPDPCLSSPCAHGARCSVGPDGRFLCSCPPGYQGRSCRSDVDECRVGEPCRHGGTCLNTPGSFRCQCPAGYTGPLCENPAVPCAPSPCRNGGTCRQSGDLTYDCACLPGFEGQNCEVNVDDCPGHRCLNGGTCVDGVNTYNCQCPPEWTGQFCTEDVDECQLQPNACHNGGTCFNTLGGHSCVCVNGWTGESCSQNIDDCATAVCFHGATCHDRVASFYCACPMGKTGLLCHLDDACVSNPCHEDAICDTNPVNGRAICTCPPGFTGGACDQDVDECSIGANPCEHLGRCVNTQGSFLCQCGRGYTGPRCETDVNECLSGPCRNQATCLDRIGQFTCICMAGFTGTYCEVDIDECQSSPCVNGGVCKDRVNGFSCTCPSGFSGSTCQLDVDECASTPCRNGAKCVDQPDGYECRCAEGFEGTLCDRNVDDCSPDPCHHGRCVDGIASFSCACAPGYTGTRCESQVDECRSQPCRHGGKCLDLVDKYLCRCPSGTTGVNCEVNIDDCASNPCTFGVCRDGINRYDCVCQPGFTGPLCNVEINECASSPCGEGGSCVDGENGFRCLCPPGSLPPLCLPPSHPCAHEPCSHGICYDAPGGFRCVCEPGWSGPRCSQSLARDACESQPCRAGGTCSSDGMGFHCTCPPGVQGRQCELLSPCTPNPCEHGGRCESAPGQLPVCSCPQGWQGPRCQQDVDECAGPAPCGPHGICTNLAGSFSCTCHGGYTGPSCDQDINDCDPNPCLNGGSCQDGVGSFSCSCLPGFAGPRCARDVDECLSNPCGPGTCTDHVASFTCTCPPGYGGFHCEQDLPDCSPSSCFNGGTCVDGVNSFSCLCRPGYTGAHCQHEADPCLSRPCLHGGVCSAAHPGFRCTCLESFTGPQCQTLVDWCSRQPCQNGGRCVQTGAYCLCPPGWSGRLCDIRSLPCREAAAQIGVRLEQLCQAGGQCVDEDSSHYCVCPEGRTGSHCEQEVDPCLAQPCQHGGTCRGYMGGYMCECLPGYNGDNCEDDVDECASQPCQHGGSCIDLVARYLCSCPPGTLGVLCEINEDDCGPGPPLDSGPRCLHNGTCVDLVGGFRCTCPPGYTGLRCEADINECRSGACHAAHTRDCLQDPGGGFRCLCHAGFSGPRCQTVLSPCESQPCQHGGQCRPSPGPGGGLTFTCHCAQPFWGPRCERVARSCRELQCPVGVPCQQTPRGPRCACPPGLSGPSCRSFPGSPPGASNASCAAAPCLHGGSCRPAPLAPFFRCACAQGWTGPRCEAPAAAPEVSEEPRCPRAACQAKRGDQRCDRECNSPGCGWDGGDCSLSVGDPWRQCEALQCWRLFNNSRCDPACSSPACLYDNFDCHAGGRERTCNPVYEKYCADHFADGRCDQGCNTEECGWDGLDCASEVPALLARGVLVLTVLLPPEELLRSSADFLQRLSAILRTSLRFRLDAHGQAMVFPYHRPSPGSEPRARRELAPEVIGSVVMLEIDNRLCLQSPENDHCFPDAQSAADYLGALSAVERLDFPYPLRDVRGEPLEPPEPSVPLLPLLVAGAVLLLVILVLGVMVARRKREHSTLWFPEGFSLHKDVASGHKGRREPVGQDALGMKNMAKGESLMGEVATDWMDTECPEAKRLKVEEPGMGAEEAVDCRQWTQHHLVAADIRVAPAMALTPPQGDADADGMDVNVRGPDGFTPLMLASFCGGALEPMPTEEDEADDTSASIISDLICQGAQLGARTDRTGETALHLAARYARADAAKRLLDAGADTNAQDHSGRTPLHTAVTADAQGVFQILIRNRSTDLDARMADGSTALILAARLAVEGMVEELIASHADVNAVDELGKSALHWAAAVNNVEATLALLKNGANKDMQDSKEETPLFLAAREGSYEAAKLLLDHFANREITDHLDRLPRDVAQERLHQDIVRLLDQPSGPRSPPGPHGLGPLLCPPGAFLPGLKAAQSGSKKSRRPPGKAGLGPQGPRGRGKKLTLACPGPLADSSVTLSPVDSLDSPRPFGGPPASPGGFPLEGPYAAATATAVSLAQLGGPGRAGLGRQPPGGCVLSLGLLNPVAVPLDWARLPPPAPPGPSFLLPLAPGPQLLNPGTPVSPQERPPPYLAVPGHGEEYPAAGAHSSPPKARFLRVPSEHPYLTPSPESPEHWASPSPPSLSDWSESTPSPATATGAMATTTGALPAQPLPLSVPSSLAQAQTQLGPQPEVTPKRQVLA

| SMILES | composite z-score [1] | z-score [2] | z-score [3] | z-score [4] | composite z-score [5] | z-score [6] | composite z-score [7] | composite z-score [8] | composite z-score [9] | composite z-score [10] |
| --- | --- | --- | --- | --- | --- | --- | --- | --- | --- | --- |
| O=C(NCC(F)(F)F)[C@@H]1c2ccccc2C(=O)N(C2CCCCC2)[C@H]1c1ccc(CO)cc1 | 0.311 | 0.936 (inactive) | 0.372 (inactive) | 0.963 (inactive) | 1.76 | 0.674 (inactive) | -0.117 | 0.276 | 0.254 | -0.0987 |
| CCOC(=O)[C@H]1C/C=C/C[C@H](C(=O)OCC)C(=O)O[C@H]2[C@@H](OC)O[C@H](CO)[C@@H](OC(=O)Nc3ccc(C#N)cc3)[C@@H]2OC1=O | 0.595 | -1.87 (inactive) | -1.11 (inactive) | 32.1 (active) | 2.36 | 1.92 (inactive) | -0.162 | 0.0435 | 0.466 | -0.382 |
| CCCCC=C[C@@H](NC(=O)Oc1cccc(C(F)(F)F)c1)c1ccccc1 | 0.745 | 1.06 (inactive) | 0.0148 (inactive) | 1.01 (inactive) | 0.277 | -2.21 (inactive) | 0.839 | -0.0732 | 1.08 | 0.4 |
| CCOC(=O)C1=CCC(c2ccc(C)cc2)N(S(=O)(=O)c2ccc(C)cc2)C1 (stereo not given) | 0.329 | 0.564 (inactive) | 1.59 (inactive) | 2.26 (inactive) | 1.69 | -0.422 (inactive) | 0.0283 | -0.0866 | 0.234 | -0.121 |
| O=C1C2C=CC(C(O)c3ccc(F)cc3)N(Nc3ccccc3F)C2C(=O)N1c1ccccc1 (stereo not given) | 0.778 | 0.105 (inactive) | -0.268 (inactive) | 0.0787 (inactive) | 3.48 | -0.42 (inactive) | 0.0224 | -0.503 | 1.13 | -0.0549 |
| COc1cc(CO)cc(I)c1O[C@H]1C=C(C(=O)NCCO)C[C@@H](N(CCN2CCOCC2)C(=O)C2CCOC2)[C@@H]1O (stereo not given in full) | 0.815 | -0.263 (inactive) | -0.62 (inactive) | -0.679 (inactive) | -0.367 | 2.36 (inactive) | -0.0636 | 0.407 | 0.51 | -0.099 |
| O=C1C2C=CC(C(O)c3c(F)cccc3Cl)N(Nc3ccccc3)C2C(=O)N1c1ccccc1 (stereo not given) | 1.56 | 0.269 (inactive) | 0.211 (inactive) | 0.395 (inactive) | 3.43 | 0.063 (inactive) | 0.0313 | 0.461 | 1.04 | -0.0251 |
| CN(C)C(=O)[C@]1(Cc2ccccc2CN=[N+]=[N-])N=C(c2ccc(OCCCO)cc2)O[C@@H]1c1ccccc1CN=[N+]=[N-] | 1.56 | -0.0966 (inactive) | -0.16 (inactive) | 4.49 (inactive) | 3.59 | -0.255 (inactive) | 0.0112 | 1.18 | 1.11 | 0.0816 |
| COCCCNC(=O)C1N=C(c2ccc(OCCCO)cc2)N(c2ccccc2)O1 (stereo not given) | 1.39 | 0.0302 (inactive) | 0.42 (inactive) | -0.779 (inactive) | 1.94 | 0.919 (inactive) | -0.0553 | 1.08 | 0.911 | -0.0549 |
| COCCOC(=O)N1C(=O)[C@@]2(c3cc(C#Cc4ccc(OC)cc4)ccc31)[C@H](C(N)=O)[C@H]1C(=O)O[C@H](c3ccccc3)[C@H](c3ccccc3)N1[C@@H]2c1ccccc1OCCO | 1.54 | 1.05 (inactive) | 0.649 (inactive) | 3.72 (inactive) | 2.33 | 0.071 (inactive) | 0.306 | 1.55 | 1.08 | 0.245 |
| CCOC(=O)[C@H]1CC=C2CC1C(=O)N1CCC[C@@H]1[C@@H]2O[Si](C)(C)C(C)(C)C (stereo not given in full) | -0.295 | -2.4 (inactive) | -21.2 (active) | -1.8 (inactive) | 0.368 | -0.558 (inactive) | -0.376 | 0.451 | -0.979 | -0.265 |
| Cc1ccc(S[C@]2(C(=O)NCC(F)(F)F)CC(=O)N(C(C)C)[C@@H]2c2ccc(CO)cc2I)cc1 | -0.466 | -0.0408 (inactive) | -0.704 (inactive) | 2.23 (inactive) | 1.15 | 0.0493 (inactive) | -0.0873 | -1.13 | -1.01 | -0.2 |
| CN1C2C=C(CCCO)C(C3C(=O)N(C(N)=O)C(=O)C32)C1c1ccc(CN2CCCC2)cc1 (stereo not given) | -0.378 | -1.64 (inactive) | 0.715 (inactive) | -0.55 (inactive) | -0.736 | 0.194 (inactive) | -0.253 | -0.354 | -0.615 | -0.242 |
| CN1C(=O)C2C=CC(C(O)c3cccs3)N(Nc3ccccc3)C2C1=O (stereo not given) | 0.881 | 0.442 (inactive) | 0.917 (inactive) | 0.662 (inactive) | 3.24 | -1.32 (inactive) | 0.139 | 0.395 | 0.826 | -0.0111 |
| CN(C)C(=O)[C@@]1(Cc2ccccc2)N=C(c2ccc(OCCCO)cc2)O[C@H]1c1ccccc1N=[N+]=[N-] | 1.53 | -2.59 (inactive) | -1.89 (inactive) | 4.73 (inactive) | 3.3 | 0.875 (inactive) | 0.306 | 0.835 | 1.11 | 0.0595 |
| C=C(COC)/C(=C/C[C@H](OC(=O)c1ccncc1)c1ccc(OCCO)cc1)c1cnc2ccccc2c1 | 1.53 | -0.922 (inactive) | -1.39 (inactive) | 0.0294 (inactive) | 3.13 | -0.124 (inactive) | -0.0094 | 1.39 | 1.05 | 0.0176 |
| CC(=O)NCCCC[C@@H]1NC(=O)[C@@H]2C[C@H](C(=O)NCCCCN(C)C)[C@H](c3cccc(OCCO)c3)N2C1=O | 0.558 | -0.546 (inactive) | 0.595 (inactive) | -0.789 (inactive) | 1.51 | 0.187 (inactive) | -0.0124 | -0.104 | 0.465 | -0.127 |
| CC(C)C(CO)N1C(=O)[C@@H]2[C@H]3C(=O)OCC=C[C@H]3OC23C=CCN(C(C)C)C(=O)[C@@H]13 (stereo not given in full) | 0.261 | 0.58 (inactive) | 0.38 (inactive) | 0.136 (inactive) | 1.4 | 1.99 (inactive) | -0.273 | 0.503 | 0.51 | -0.194 |
| O=C1O[C@H](c2ccccc2)[C@H](c2ccccc2)N2[C@H]1[C@@H](C(=O)Nc1nc3ccccc3s1)[C@]1(C(=O)Nc3ccc(C#CC4(O)CCCCCC4)cc31)[C@H]2c1ccc(OCCO)cc1 | 1.56 | 1.22 (inactive) | 1.76 (inactive) | 1.76 (inactive) | 2.2 | 0.546 (inactive) | 0.0317 | 0.986 | 1.02 | 0.0589 |
| COc1cc2c(cc1OC)CN(C(=O)[C@H]1[C@@H]3C(=O)O[C@@H](c4ccccc4)[C@@H](c4ccccc4)N3[C@@H](c3ccc(O)cc3)[C@]13C(=O)Nc1ccc(C#CCNC(N)=O)cc13)CC2 | 1.01 | 0.485 (inactive) | -0.363 (inactive) | 0.518 (inactive) | 0.458 | 0.395 (inactive) | 0.0386 | 0.622 | 0.46 | -0.02 |
| COc1cc2c(cc1OC)CN(C(=O)[C@H]1[C@@H]3C(=O)O[C@@H](c4ccccc4)[C@@H](c4ccccc4)N3[C@@H](c3ccc(O)cc3)[C@]13C(=O)Nc1ccc(C#CC4=CCCCC4)cc13)CC2 | 1.51 | 0.203 (inactive) | -2.16 (inactive) | 0.563 (inactive) | 2.83 | 1.64 (inactive) | 0.0857 | 1.12 | 0.913 | 0.143 |
| COCCOC(=O)N1C(=O)[C@@]2(c3cc(C#Cc4ccc(OC)cc4)ccc31)[C@H](C(=O)N1CCCCCCC1)[C@H]1C(=O)O[C@H](c3ccccc3)[C@H](c3ccccc3)N1[C@@H]2c1ccc(OCCO)cc1 | 1.55 | -0.821 (inactive) | 0.0405 (inactive) | 3.27 (inactive) | 2.29 | 2.36 (inactive) | 1.59 | 2.1 | 1.01 | 0.4 |
| CC(C)(C)OC(=O)CC[C@]1(C(=O)NCC(O)CO)COC(c2ccc(OCCCO)cc2)=N1 (stereo not given in full) | 0.281 | 0.65 (inactive) | 1 (inactive) | 0.977 (inactive) | 3.71 | -0.0576 (inactive) | -0.12 | -0.579 | -0.0234 | 0.0287 |
| O=C1O[C@H](c2ccccc2)[C@H](c2ccccc2)N2[C@H]1[C@@H](C(=O)N1CCN(c3ncccn3)CC1)[C@]1(C(=O)Nc3ccc(C#CC4=CCCCC4)cc31)[C@H]2c1ccc(O)cc1 | 1.54 | 1.92 (inactive) | 1.48 (inactive) | 2.97 (inactive) | 2.76 | 0.454 (inactive) | -0.0313 | 0.555 | 0.79 | 0.0624 |
| C=CCNC(=O)[C@H]1[C@@H]2C(=O)O[C@@H](c3ccccc3)[C@@H](c3ccccc3)N2[C@@H](c2ccc(OCCO)cc2)[C@]12C(=O)N(C(=O)OCCOC)c1ccccc12 | 1.54 | 2.07 (inactive) | 0.0313 (inactive) | 4.62 (inactive) | 3.07 | 0.909 (inactive) | 0.0316 | 1.09 | 1.04 | 0.107 |
| O=C1O[C@@H](c2ccccc2)[C@@H](c2ccccc2)N2[C@@H](c3ccccc3OCCO)[C@]3(C(=O)Nc4ccc(C#CC5=CCCCC5)cc43)[C@@H](C(=O)Nc3nc4ccccc4s3)[C@H]12 | 1.56 | 1.37 (inactive) | 1.8 (inactive) | 2.58 (inactive) | 2.4 | 0.901 (inactive) | 0.123 | 0.82 | 0.993 | 0.0224 |
| COC(=O)C(CC#Cc1ccc2c(c1)[C@]1(C(=O)N2)[C@H](c2ccc(O)cc2)N2[C@H](c3ccccc3)[C@H](c3ccccc3)OC(=O)[C@H]2[C@@H]1C(=O)Nc1nc2ccccc2s1)C(=O)OC | 1.54 | -1.28 (inactive) | -0.496 (inactive) | -1.33 (inactive) | 3.22 | 0.91 (inactive) | 0.0669 | 0.508 | 1.13 | 0.0414 |
| C=C/C=C/[C@H]1C(=C)CN([C@@H](Cc2ccccc2)C(=O)OC)[C@@H]1[C@H](O)Cc1ccccc1 | -0.473 | -0.15 (inactive) | -1.35 (inactive) | -0.557 (inactive) | 0.428 | 0.311 (inactive) | -0.149 | -0.219 | -0.0424 | -0.316 |

Reference: PubChem BioAssay
